Bioassay records deposited in PubChem BioAssay by National Center for Advancing Translational Sciences (NCATS).
Sampled rows, rich in hits. Any-hit rate of the full collection: about 12%.
PLK1 PBD block: qHTS for Inhibitors of PLK1-PDB (polo-like kinase 1 - polo-box domain): Primary Screen; Plk1 PBD binding of FITC phosphopeptide, fluorescence polarization; Potency, µM, for inactives: max response, negative = inhibition, actives largely listed as inhibitors; 360,000 tested, 2.8% active; AID 720504, 2013; note: series mostly up to about 57 µM; nearly all actives have a fitted effect of over 65% in size
VP16 counter: VP16 counterscreen qHTS for inhibitors of ROR gamma transcriptional activity; AID 2546, 2010; 310,000 tested, 3.5% active; Drosophila S2 Gal4-VP16 UAS-luciferase, luminescence, 20 h; Potency, µM (series often up to 53.6 µM), for inactives: at the highest dose activity, negative = inhibition, actives largely listed as inhibitors;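 note: Gal4-VP16 expression switched on by copper sulfate through the metallothionein promoter; nearly all actives have a fitted effect of over 50% in size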
RORg inh: qHTS for inhibitors of ROR gamma transcriptional activity | Nuclear receptor ROR-gamma (Mus musculus), P51450 | Drosophila S2 Gal4-RORgamma UAS-luciferase reporter, 20 h | Potency, µM (highest dose often 53.6 µM), inactives show at the top dose activity change, negative = inhibition, actives largely listed as inhibitors | 310,000 tested, 5.4% active; note: nearly all actives have a fitted effect of over 60% in size
Target sequence (P51450 whole entry, looked up, the tested form may be a part): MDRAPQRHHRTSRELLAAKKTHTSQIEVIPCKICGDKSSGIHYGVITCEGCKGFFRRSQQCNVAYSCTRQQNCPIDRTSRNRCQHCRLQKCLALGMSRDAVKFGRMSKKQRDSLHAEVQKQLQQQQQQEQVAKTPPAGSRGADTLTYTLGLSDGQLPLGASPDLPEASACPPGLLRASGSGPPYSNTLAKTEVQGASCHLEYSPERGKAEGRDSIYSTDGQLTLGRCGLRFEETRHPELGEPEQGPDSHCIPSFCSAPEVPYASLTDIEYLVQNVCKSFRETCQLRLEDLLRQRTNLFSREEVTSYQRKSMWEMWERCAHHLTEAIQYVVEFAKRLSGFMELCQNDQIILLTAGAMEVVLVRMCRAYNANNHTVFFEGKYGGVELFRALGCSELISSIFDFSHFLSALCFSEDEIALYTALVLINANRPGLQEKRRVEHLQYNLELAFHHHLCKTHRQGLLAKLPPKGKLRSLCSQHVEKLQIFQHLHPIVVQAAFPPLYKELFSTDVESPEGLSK
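Luminescence from a UAS-regulated Photinus luciferase reporter in stably transfected Drosophila Schneider cells is measured; decreased signal marks ROR gamma inhibition. Fusion expression is induced by 700 uM copper sulfate for 20 hr.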
Sfp PPTase inh: qHTS Assay for Inhibitors of Bacillus subtilis Sfp phosphopantetheinyl transferase (PPTase). 4'-phosphopantetheinyl transferase ffp (Bacillus subtilis), Q9F4F7. Biochemical Sfp PPTase activity, qHTS. Potency, µM, for inactives: largest response in the series, negative = inhibition, hits mostly inhibitors. 310,000 tested, 3.5% active. AID 1490, 2009;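 note: the enzyme is Sfp with the accession as filed and its product quenches rhodamine fluorescence; 0% = enzyme reaction without inhibitor and -100% = no enzyme wells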
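Reaction rates are the 30-min fluorescence difference (ex 525, em 598 nm) in wells containing 15 nM Sfp, 5 uM rhodamine-CoA and 12.5 uM BHQ-2-YbbR at pH 7.6 with 10 mM MgCl2.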
ALDH1A1 inh: qHTS Assay for Inhibitors of Aldehyde Dehydrogenase 1 (ALDH1A1); Purified ALDH1A1, NADH fluorescence, propionaldehyde substrate; Potency, µM (highest dose often 75.3 µM), inactives show top-dose activity, negative = inhibition, usual class: inhibitors; 220,000 tested, 7.3% active; active = well fitted inhibition curve with a large enough effect, not every such curve was filed as active; inconclusive = small, poorly fitted or top-dose-only effect, or another doubt; inactive = no such curve, though single readings can be large or run the other way;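 note: plate controls were no enzyme wells and a reference inhibitor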
An asterisk follows results filed as active; ! = not confirmed by another sample; [ ] = dose if it differs, or a comment. Unless noted, calls come from the whole dose curve; as a rule, active = well fitted curve in the direction sought with a large enough effect; inconclusive = small, poorly fitted or top-dose-only effect, or another doubt; inactive = no such curve, though single readings can be large; an effect the other way counts as inactive or inconclusive. Unless noted, % is set by controls: 0 for no effect and ±100 for the full control effect; potency is the fitted concentration of half-maximal effect.

Screening COc1ccc(NCc2nnc(SCc3ccc(Cl)cc3)n2-c2ccccc2)cc1 returned PLK1 PBD block -5%, VP16 counter 0%, RORg inh inconclusive, Sfp PPTase inh -13% and ALDH1A1 inh -7%.
COc1ccc(CCNC(=O)CSc2nnc(CNC(=O)c3cc(OC)c(OC)c(OC)c3)o2)cc1OC was read as PLK1 PBD block -4%, VP16 counter 3%, RORg inh -21% and Sfp PPTase inh 2%.
CCO/C=C1/C(=O)N(c2ccc(OC)cc2)C(=O)c2ccccc21 was read as PLK1 PBD block 17µM*, VP16 counter -10%, RORg inh 16%, Sfp PPTase inh 16% and ALDH1A1 inh inconclusive.
COC(=O)CCc1nc2ccccc2nc1OC was read as PLK1 PBD block 1%, VP16 counter 7%, RORg inh -20%, Sfp PPTase inh 12% and ALDH1A1 inh -3%.
`CCOC(=O)C1=C[C@@H](C(C)C)N(S(=O)(=O)c2ccc(C)cc2)[C@H]1c1ccc(C(F)(F)F)cc1` gave PLK1 PBD block 4%.
`CC(=O)Oc1c(C)cc(OCC(O)CNC(C)C)c(C)c1C` (stereo not given) gave VP16 counter -4%, RORg inh 1%, Sfp PPTase inh 26% and ALDH1A1 inh 9%.
COc1cc(/C=N/NC(=S)NC2CC3CC2C2C=CCC32)ccc1O (stereo not given) was read as PLK1 PBD block -4%, VP16 counter 4.5µM*, RORg inh 1.6µM*, Sfp PPTase inh 24% and ALDH1A1 inh inconclusive.
For CCCCC(=O)NC(=S)Nc1cccc(NC(=O)c2ccco2)c1 the results were PLK1 PBD block -4%, VP16 counter 16µM*, RORg inh inconclusive, Sfp PPTase inh 9% and ALDH1A1 inh inconclusive.
`O=C(CN(Cc1ccccc1)C1=NCCS1)c1ccccc1` gave PLK1 PBD block -5%, VP16 counter 0%, RORg inh -40%, Sfp PPTase inh 1% and ALDH1A1 inh -10%.
For CCC(c1nnnn1CCOC)N(Cc1cc2c(C)cc(C)cc2[nH]c1=O)CC1CCCO1 (stereo not given) the results were PLK1 PBD block -10%, VP16 counter -11%, RORg inh 1%, Sfp PPTase inh -10% and ALDH1A1 inh 11µM*.
COc1ccc(/C=N/N2C(=O)CSC2=S)cc1 was read as PLK1 PBD block -28%, VP16 counter 3%, RORg inh 16µM*, Sfp PPTase inh -13% and ALDH1A1 inh inconclusive.
CC1=C(C(=O)N(C)C)CC(CC(=O)NCCN2CCOCC2)C(=O)N1CCCN1CCCC1=O (stereo not given) was read as PLK1 PBD block -10%.
`O=C(O)/C=C\C(=O)Nc1ccccc1C(=O)N1CCN(c2ccc(Cl)cc2)CC1` gave PLK1 PBD block -10%, VP16 counter 15%, RORg inh 14%, Sfp PPTase inh -23% and ALDH1A1 inh 4%.
Screening CC1(CC(=O)O)O[C@H]2CCCCC[C@H]2O1 (stereo not given in full) (tested in a mixture with another compound) returned ALDH1A1 inh 1%[13.5 µM].
O=S(=O)(c1c(F)cccc1F)N1CCN(C(=S)NCc2ccc3c(c2)OCO3)CC1 was read as PLK1 PBD block inconclusive, VP16 counter -3%, RORg inh 23%, Sfp PPTase inh -4% and ALDH1A1 inh 4µM*.
Screening O=S(=O)(NCCSc1ccccn1)c1ccc(Br)cc1 returned PLK1 PBD block -17%, VP16 counter 11µM*, RORg inh 8.9µM*, Sfp PPTase inh -4% and ALDH1A1 inh inconclusive.
Cc1ccc2cc(CCNC(=O)c3ccc(S(=O)(=O)N4CCCCC4)cc3)c(=O)[nH]c2c1 was read as PLK1 PBD block 0%, VP16 counter 3%, RORg inh 32%, Sfp PPTase inh -11% and ALDH1A1 inh 14µM*.
For CCC(C)NCCOCCOc1ccc(Cl)c(C)c1C (stereo not given) the results were PLK1 PBD block -1%, VP16 counter -8%, RORg inh -20%, Sfp PPTase inh -4% and ALDH1A1 inh -3%.
Screening CCCn1c(NCc2cccc(OC)c2O)nc2ccccc21 returned PLK1 PBD block -3%, VP16 counter 3%, RORg inh inconclusive, Sfp PPTase inh 13% and ALDH1A1 inh 6.3µM*.
Screening CCOc1ccc(NC(=S)NC(=O)c2c(Cl)c(C)nn2C)c([N+](=O)[O-])c1 returned PLK1 PBD block -14%, VP16 counter inconclusive, RORg inh 10µM*, Sfp PPTase inh inconclusive and ALDH1A1 inh -8%.
`CC(C)(C)OC(=O)N1CCC[C@H]1C(=O)Nc1ccc(S(=O)(=O)C(F)F)cc1` gave PLK1 PBD block -5%, VP16 counter 3%, RORg inh 31% and Sfp PPTase inh 5%.
`CCC(C)Sc1cccc(-c2nc3cc(C)ccn3c2NCc2ccccc2)c1` (stereo not given) gave PLK1 PBD block -8%.
For CC(=O)NC(=S)Nc1ccc(N2CCOCC2)c(S(=O)(=O)Nc2cc(Cl)ccc2Cl)c1 the results were PLK1 PBD block -8%, VP16 counter inconclusive, RORg inh inconclusive, Sfp PPTase inh 17% and ALDH1A1 inh 0.35µM*.
For O=C(O)C1C2OC3C(OC(=O)C31)C2Br (stereo not given) the results were PLK1 PBD block 2%.
`NNC(=O)c1cc(-c2cccs2)nc2ccccc12` gave PLK1 PBD block 0%, VP16 counter -27%, RORg inh 20µM*, Sfp PPTase inh 10% and ALDH1A1 inh inconclusive.
`O=C(c1cccs1)N1CCN(Cc2ccccn2)CC1` gave PLK1 PBD block -12%, VP16 counter -5%, RORg inh 6%, Sfp PPTase inh inconclusive and ALDH1A1 inh 15µM*.
COc1ccc(-n2c(=O)cnc3cnc(Oc4cccc(Cl)c4)nc32)cc1 was read as VP16 counter 9%, RORg inh -16%, Sfp PPTase inh 11% and ALDH1A1 inh inconclusive.
For COc1ccc(C(=O)C2CCN(C(=O)c3ccc(C)cc3)CC2)cc1 the results were PLK1 PBD block -1%, VP16 counter -20%, RORg inh inconclusive, Sfp PPTase inh -2% and ALDH1A1 inh 5µM*.
COc1ccc(S(=O)(=O)CCC(=O)NCc2ccc(C)o2)cc1 was read as PLK1 PBD block inconclusive, VP16 counter -3%, RORg inh -29% and Sfp PPTase inh 50µM*.
